Data reported in PubChem BioAssay AID588397 (National Center for Advancing Translational Sciences (NCATS), 2011).
Hit rate of the full screen: of about 1,300 compounds, about 1,000 (77%) were called active. Inconclusive results (about 7%) are left out. The set was probably picked from earlier hits. This is one part of the list. Values without a mark were called inactive. The call rests on the fitted dose curve; in most records, active means well fitted inhibition curve with a large enough effect; inconclusive means small, poorly fitted or top-dose-only effect; inactive means no such curve, though single readings can be large or run the other way.

Assay: qHTS of small molecules that selectively kill Giardia lamblia: Hit Validation.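 Further: viability measured as ATP content by luminescence so killing lowers signal; trophozoites exposed to compounds for 48 h anaerobically at 37 °C; nearly all actives have a fitted effect of over 65% in size.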
Details: Giardia lamblia trophozoite viability, dose-response; series mostly up to 38.3 µM; activity change, negative = killing: at the top concentration
Method in brief: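 Giardia lamblia trophozoites (100 cells/well) were incubated with compounds for 48 h at 37 deg C under anaerobic conditions. Viability was read as ATP content by one-step luminescence after 15-30 min at room temperature.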
On the % scale 0 is the no-effect control and ±100 the full control effect; potency means the concentration at half of the fitted maximal effect.

Question: With COc1ccccc1C1OC2=C(Nc3ccc([N+](=O)[O-])cc3N2)C1=O (stereo unspecified) as the compound, how does the Potency read?
Answer: 3650 nM (active)

Question: Which “activity change, negative = killing” value does the source give for Cc1ccc(CSc2nnc(Cn3c(=O)sc4ccccc43)n2C)cc1 here?
Answer: -21.4%

Question: With N#C/C(=C\c1ccc(O)c([N+](=O)[O-])c1)c1nc2ccccc2s1 as the compound, how does the Potency read?
Answer: 1830 nM (active)

Question: With CCn1ncc([N+](=O)[O-])c1C(=O)Nc1nc2cccc(C)c2s1 as the compound, how does the Potency read?
Answer: 4100 nM (active)

Question: For O=c1cc(-c2ccccc2)[nH]c2cc(Cl)ccc12, which “activity change, negative = killing” value is on record?
Answer: 5.31%

Question: For Cc1c(NC(=O)c2ccc([N+](=O)[O-])o2)cccc1-c1nc2ncccc2o1, which Potency is on record?
Answer: 918 nM (active)

Question: With COc1cc(C(=O)/C=C/c2cccnc2)c([N+](=O)[O-])cc1OC as the compound, how does the Potency read?
Answer: 4600 nM (active)

Question: With CC1CCc2c(sc(NC(=O)CCCn3cnc([N+](=O)[O-])n3)c2C(N)=O)C1 (stereo unspecified) as the compound, how does the Potency read?
Answer: 4600 nM (active)

Question: Which Potency does the source give for O=[N+]([O-])c1ccc(/C=N/Nc2ncccc2[N+](=O)[O-])s1 here?
Answer: 2310 nM (active)

Question: For O=C(CN1C(=O)c2ccccc2S1(=O)=O)c1ccc2c(c1)OCCCO2, which Potency is on record?
Answer: 1030 nM (active)

Question: Which Potency does the source give for CN1C(=O)/C(=C/c2ccc(O)c([N+](=O)[O-])c2)N(C)C1=S here?
Answer: 3260 nM (active)

Question: For O=C(Nc1ccccc1)Nc1ccc(C(=O)N2CCCC2)cc1, which Potency is on record?
Answer: 5790 nM (active)

Question: For COCCCn1[nH]c2c3c(ccc2c1=O)C(=O)c1ccccc1C3=O, which Potency is on record?
Answer: 1030 nM (active)

Question: With Nc1nc2ccccc2n1/N=C/c1ccc([N+](=O)[O-])s1 as the compound, how does the Potency read?
Answer: 410 nM (active)

Question: With CCN(CC)CCOC(=O)c1ccc(N/C=C(/C#N)c2nc(-c3ccc4c(c3)OCO4)cs2)cc1 as the compound, how does the Potency read?
Answer: 2050 nM (active)

Question: With Cc1cc(C2=NNC(=NC3CC3)SC2)c(C)n1-c1ccccc1F as the compound, how does the Potency read?
Answer: 1450 nM (active)

Question: With CC(=O)Nc1ccc(NS(=O)(=O)c2ccc(C)cc2)c([N+](=O)[O-])c1 as the compound, how does the Potency read?
Answer: 516 nM (active)

Question: Which Potency does the source give for O=[N+]([O-])c1cncc([N+](=O)[O-])c1Nc1cccc(O)c1 here?
Answer: 3260 nM (active)

Question: With C#CCCOC(=O)Nc1ccccc1 as the compound, how does the “activity change, negative = killing” value read?
Answer: -5.13%

Question: Which Potency does the source give for Cc1nn2c3cc(N4CCOCC4)ccc3nc2c2ccccc12 here?
Answer: 1030 nM (active)

Question: For COc1ccc(-c2ncn(CCC#N)c2[N+](=O)[O-])cc1, which Potency is on record?
Answer: 206 nM (active)

Question: Which Potency does the source give for O=C(Nc1ccccc1C(=O)O)c1ccc(NC(=O)C2CC2)cc1 here?
Answer: 4100 nM (active)

Question: With N/C(=N\O)c1ccc([N+](=O)[O-])s1 as the compound, how does the Potency read?
Answer: 2900 nM (active)

Question: Which “activity change, negative = killing” value does the source give for C#CCOCCOCCOCCNc1nc(N2CCN(C(=O)[C@H](CCC(=O)O)n3cc([C@@H](N)CC(N)=O)nn3)CC2)nc(N2CCN(C(=O)[C@H](CCC(=O)O)n3cc([C@@H](N)CC(N)=O)nn3)CC2)n1 here?
Answer: -18.6%

Question: Which Potency does the source give for O=C(N/N=C\c1ccc([N+](=O)[O-])s1)c1cncc(Br)c1 here?
Answer: 2900 nM (active)

Question: For C[n+]1ccnc2ccccc21, which Potency is on record?
Answer: 2590 nM (active)

Question: For Cc1ccc(S(=O)(=O)/N=C(/Sc2ccccc2C(=O)O)c2ccccc2)cc1, which “activity change, negative = killing” value is on record?
Answer: -19.6%

Question: With COc1ccc(NS(=O)(=O)c2ccc3oc4ccccc4c3c2)cn1 as the compound, how does the “activity change, negative = killing” value read?
Answer: -13.8%

Question: Which Potency does the source give for CCN(CC)CCOC(=O)c1ccc(N/C=C(/C#N)c2nc(-c3cc4ccccc4oc3=O)cs2)cc1 here?
Answer: 516 nM (active)

Question: With Cc1onc(-c2ccccc2Cl)c1C(=O)NNC(=O)c1ccc(F)cc1 as the compound, how does the “activity change, negative = killing” value read?
Answer: -38.8%

Question: With Cc1nc2ccccc2n1/N=C/c1ccc([N+](=O)[O-])s1 as the compound, how does the Potency read?
Answer: 1630 nM (active)

Question: With COc1ccc(-c2nc(NCCCN(C)C)c3ccccc3n2)cc1 as the compound, how does the Potency read?
Answer: 818 nM (active)

Question: With CCOC(=O)N/N=C\c1ccc([N+](=O)[O-])o1 as the compound, how does the Potency read?
Answer: 1300 nM (active)

Question: For COC(=O)c1sc(NC(=O)COc2cccnc2[N+](=O)[O-])c(C(=O)OC)c1C, which Potency is on record?
Answer: 4100 nM (active)

Question: For O=c1/c(=C/c2ccc(O)c([N+](=O)[O-])c2)sc2nc3ccccc3n12, which Potency is on record?
Answer: 2590 nM (active)

Question: For O=[N+]([O-])c1cc(/C=N/Nc2nc(N3CCCCC3)nc(N3CCCCC3)n2)ccc1O, which Potency is on record?
Answer: 6500 nM (active)

Question: For COC(=O)/C(=C\c1ccc([N+](=O)[O-])o1)NC(=O)c1ccccc1, which Potency is on record?
Answer: 1030 nM (active)

Question: With O=[N+]([O-])c1ccc(/C=N/Nc2nc(N3CCCCC3)nc(N3CCCCC3)n2)o1 as the compound, how does the Potency read?
Answer: 1160 nM (active)

Question: With COCCNC(=O)/C(C#N)=C/c1ccc(O)c([N+](=O)[O-])c1 as the compound, how does the Potency read?
Answer: 4600 nM (active)

Question: Which Potency does the source give for COc1ccc2nc(C)cc(N/N=C/c3cccc(OC)c3O)c2c1 here?
Answer: 918 nM (active)

Question: For O=C(NCC1CCN(Cc2ccc(F)cc2)CC1)Nc1cc(F)ccc1F, which “activity change, negative = killing” value is on record?
Answer: -28.9%

Question: Which Potency does the source give for COc1ccc2nc(C)cc(N/N=C/c3ccc(F)cc3)c2c1 here?
Answer: 1160 nM (active)

Question: Which Potency does the source give for Cc1ncc([N+](=O)[O-])n1CCOC(=O)c1ccc(Cl)cc1Cl here?
Answer: 818 nM (active)

Question: Which Potency does the source give for COc1cc(/C=C/C(=O)c2ccc3c(c2)OCCO3)cc(OC)c1OC here?
Answer: 7290 nM (active)

Question: With COc1ccc(-n2nc([N+](=O)[O-])c(=NCCC3=CCCCC3)n2O)cc1 as the compound, how does the Potency read?
Answer: 4100 nM (active)

Question: For CC12CN3CC(C)(CN(C1)C3c1ccc([N+](=O)[O-])o1)C2 (stereo unspecified), which Potency is on record?
Answer: 1300 nM (active)
